For 53 compounds, INHIBITION results are on record in ChEMBL document CHEMBL4513216, “Probing the Open Global Health Chemical Diversity Library for Multistage-Active Starting Points for Next-Generation Antimalarials” (ACS Infect Dis, 2020).

Among all 69,000 compounds or so, about 8,600 (12%) showed an effect of 50% or more. The full list was thinned out, with strong results kept by preference.

The test system of this test is Plasmodium berghei. Briefly: Screen against P. berghei liver stage (PbLuc), transformed with Luciferase, at 10uM. Particulars: tested at 10 uM. The class given is functional, HepG2.
Take `Cc1ccc(CN2CC[C@@H](O)[C@@H]2Cc2cnn(C)c2)o1`: the INHIBITION turned out to be 22.9%. With `COc1ccc(C(C)NCc2cnnn2C)cc1F` (stereo not drawn), the INHIBITION is reported as 36.6%.

As for `O=C(NC1CCN(CC2CCCC2)C1)N1CCC(OCC2CC2)CC1` (stereo not drawn), the INHIBITION worked out at 39.7%. The same measure for `Cc1cc(N2CCC(NC(C)Cc3ccsc3)CC2)nc(N)n1` (stereo not drawn): 64.9%. The value for `Cc1ccc(CN2CCN(C3CCSCC3)CC2CCO)o1` (stereo not drawn) was 48%.

Take `Cc1ccc(-c2nc(CC(=O)NCC3CCCOC3)cs2)o1` (stereo not drawn): the INHIBITION is 44.3%. The same measure for `c1cncc(COCC2CN(Cc3cccnc3)Cc3ccnn3C2)c1` (stereo not drawn): -60.2%; for `O=c1cc2c(nn1CN1CCN(c3ccc(F)cc3)CC1)CCC2`: -6.53%. With `Cc1ccc(NC(=O)NC(C)(C)c2noc(C)n2)cc1`, the INHIBITION is 13.6%. The value for `Cc1cc(N2CCN3CCCCC3C2)n2nc(C)c(C)c2n1` (stereo not drawn) was 16.8%; that for `CN(C)CCNC(=O)c1nc2c(o1)CN(C(=O)c1cccnc1)C2` was -75.3%.

Consider `O=C(NCCCc1ccncc1)C1CCCN(Cc2ccco2)C1` (stereo not drawn), for which the INHIBITION amounted to 19.5%. The same measure for `Cc1noc(C)c1CN1CCO[C@H]2CN(Cc3ccc(F)cc3)C[C@H]21`: 49.2%; for `CCC(=O)N1CCC2(CC1)C(=O)N(C)CCN2Cc1csc(C)n1`: 13.6%. The value for `Cc1noc2nc(C3CCN(CC4CCCCC4)CC3)cc(C(F)F)c12` was 59%.

Turning to `CN(CCc1cccs1)CCc1nccs1`, the INHIBITION was found to be 5.11%. The value for `Cc1cccc(C(=O)Nc2c(C(N)=O)n[nH]c2C)c1C` was -41.9%; that for `Cn1cccc1C(=O)N1CCCC1c1ccc(CN2CCOCC2)cn1` (stereo not drawn) was 13.7375%; that for `COc1ccc(CCNC(=O)CN2CCCC2c2noc(C)n2)cc1` (stereo not drawn) was -3.2%. The value for `CCc1nc(C)c(C(=O)N2C[C@@H]3CC[C@H]2CN(S(=O)(=O)N(C)C)C3)s1` was 40.7%; that for `Cn1ccnc1C1CCCN(C(=O)c2ccc3nccnc3c2)C1` (stereo not drawn) was 6.11%. The value for `COc1c(C)cnc(CN2CCC(N(C)C(C)C(N)=O)CC2)c1C` (stereo not drawn) was 90%; that for `c1csc(CN2CC(c3nc(-c4cnccn4)no3)C2)c1` was -12.6%; that for `CCn1nc2c(cc1=O)CN(c1ncnc3sccc13)CC2` was 79.9%.

In the case of `CC(C)c1nnc2n1CCN(c1nn3cc(C(C)(C)C)nc3s1)C2`, the INHIBITION was -34.6%. The same measure for `Clc1ccc(CNc2ccc(Cl)cn2)cc1`: -151%. The same measure for `C[C@@H]1CN(CCOc2ccc(Cl)cc2)CC[C@@]1(O)C1CCOCC1`: -17.8%; for `CC(C)OCCOCc1cccc(NC(=O)NCc2ccccn2)c1`: 0.139%. As for `Cc1nc(CN2CCN(C(=O)NC(C)Cn3ccnc3)CC2)cs1` (stereo not drawn), the INHIBITION is -28.2%. As for `Cc1cc(C(=O)N2CCc3nc(C4CCCN4)ncc3C2)cs1` (stereo not drawn), the INHIBITION was -16.5%. The same measure for `O=C1CO[C@@H]2CN(Cc3cccs3)C[C@H]2N1CC1CC1`: 24.5%; for `CCN(C(=O)CCc1ccc2c(c1)OCO2)C1CC(=O)NC1=O` (stereo not drawn): 7.97%. The same measure for `CC(=O)N1CCC(c2nnc3ccc(C(=O)NCCN(C)C)cn23)C1` (stereo not drawn): 59.3%; for `CC(Nc1cccc(CN2CCOC2=O)c1)C(=O)Nc1cccc(F)c1` (stereo not drawn): 28.15%. The same measure for `CC(=O)N[C@@H]1CN(c2nc(C(N)=O)cs2)C[C@H]1c1ccc(C)o1`: 35%.

For the compound `CS(=O)(=O)Cc1nc(CN2CCC(C(F)(F)F)CC2)cs1`, the INHIBITION is recorded as 52.2%.

As for `CCSc1nc2ccccc2c(=O)n1OCC(=O)OC`, the INHIBITION was 60.8%.

With `Cc1ccccc1NC(=O)N1CCN(C(=O)C2CC2)[C@@H]2CS(=O)(=O)C[C@@H]21`, the INHIBITION is -5.22%. The same measure for `CCN1CCCn2c(nc(CNC(=O)c3cnoc3C)cc2=O)C1`: -24%. In the case of `CC(=O)N1CCC(c2nccnc2-c2ccc(F)c(F)c2)CC1`, the INHIBITION was 26.8%. The same measure for `O=C(C1CC1)N1CCC2(CCN2Cc2ccc(F)cc2)C1` (stereo not drawn): 9.97%; for `c1cncc(CN2CCCC3(COCCN(c4cnccn4)C3)C2)c1` (stereo not drawn): 12.7%.

`Cc1cc2c(=O)n3c(nc2s1)CCN(Cc1cnn(C)c1C)CC3`: the INHIBITION turned out to be 24.5%.

As to `O=C(CCN1CCC(c2cc3ccccc3[nH]2)CC1)N1CCOCC1`, the INHIBITION is listed as 39.7%. With `Cc1sc(NC(=O)CN2CCCC(c3ncc[nH]3)C2)c(C)c1C` (stereo not drawn), the INHIBITION is listed as 94.1%.

With `c1cc(CN2CCCn3cnc(COCC4CC4)c3C2)ccn1`, the INHIBITION is given as 18.5%. The value for `Cc1ccsc1C(CNC(=O)c1cc(=O)[nH]c(=O)[nH]1)N(C)C` (stereo not drawn) was -27.5%; that for `CCN(CCC(F)(F)F)C(=O)Nc1cccc(N2CCOCC2)c1` was 3.47%. The same measure for `O=C(c1cnccn1)N1CCn2cnc(COCC3CC3)c2C1`: 60.1%; for `CC1=Nc2c(c(O)nn2C(C)C)C(c2cnn(C)c2)S1` (stereo not drawn): 21.7%. `O=S(=O)(NCCCn1cncn1)c1ccc2c(c1)OCCCO2`: the INHIBITION is reported as 49%. The same measure for `CC(NC(=O)NCCCc1n[nH]c(N)c1C#N)c1ccc(Cl)cc1` (stereo not drawn): 7.08%.

In the case of `CCn1ccc(C(=O)Nc2ccc3c(c2)C(C)(C)C(=O)N3C)n1`, the INHIBITION is 40%.
